# In PubChem BioAssay (EPA / NIEHS):
# The source made the active and inactive calls. How the source made its calls: active means hit-call score of the fitted dose curve at least 0.9, where 1 is the maximum; inactive means score below 0.9.
# Experiments:
# Conditions in all cases: mRNA level, 48 h; actives raise or lower the signal
# BCL2L11 (gene 10018) = experiment: LTEA_HepaRG_BCL2L11: Life Technologies and Expression Analysis (LTEA) Assay for Bcl-2 (BCL2L11) gene using HepaRG (AID 2283473)
# Outline: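 Human hepatic HepaRG cultures are treated 48 h with test chemicals (maximum 100 uM, 0.5% DMSO vehicle). Expression of BCL2L11 is measured by qRT-PCR against ACTB, GAPDH and POLR2A, with activity in either direction scored relative to vehicle.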
# [1] = read-out: Bcl-2 (BID) gene, BID (gene 637); experiment: LTEA_HepaRG_BID: Life Technologies and Expression Analysis (LTEA) Assay for Bcl-2 (BID) gene using HepaRG (AID 2283476)
# Outline: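 Duplicate 48 h treatments of HepaRG cells in serum-free induction medium spanned 100 uM downward in half-log steps, 0.5% DMSO. Transcript change quantified by qRT-PCR against three housekeeping genes, fitted up or down versus DMSO.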
# Caspase-3 (Homo sapiens) = Caspase-3 (Homo sapiens) (UniProt P42574); experiment: LTEA_HepaRG_CASP3: Life Technologies and Expression Analysis (LTEA) Assay for cysteine-aspartic acid protease (CASP3) using HepaRG (AID 2283477)
# Outline: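 Transcript-level assay: CASP3 mRNA in human HepaRG after 48 h treatment, eight half-log concentrations from 100 uM in 0.5% DMSO, quantified by qRT-PCR.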
# [2] = read-out: Cytochrome P450 (CYP24A1), CYP24A1 (gene 1591); experiment: LTEA_HepaRG_CYP24A1: Life Technologies and Expression Analysis (LTEA) Assay for Cytochrome P450 (CYP24A1) using HepaRG (AID 2283478)
# Outline: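 Gene expression of CYP24A1 by TaqMan qRT-PCR in HepaRG after 48 h treatment, highest concentration 100 uM; activity fitted in both directions relative to DMSO vehicle.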
# [3] = read-out: Cytochrome P450 (CYP1A2), CYP1A2 (gene 1544); experiment: LTEA_HepaRG_CYP1A2: Life Technologies and Expression Analysis (LTEA) Assay for Cytochrome P450 (CYP1A2) using HepaRG (AID 2283479)
# Outline: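 In duplicate wells, HepaRG cultures maintained in 0.5% DMSO were treated 48 h across an 8-point, half-log series topping at 100 uM; phenobarbital (1 mM) served as induction control. Expression was read by qRT-PCR.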
# [4] = read-out: cysteine-aspartic acid protease (CASP8), CASP8 (gene 841); experiment: LTEA_HepaRG_CASP8: Life Technologies and Expression Analysis (LTEA) Assay for cysteine-aspartic acid protease (CASP8) using HepaRG (AID 2283480)
# Outline: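 CASP8 transcript measured by TaqMan qRT-PCR with ACTB/GAPDH/POLR2A normalization, after 48 h chemical exposure of HepaRG cells in serum-free induction medium. Eight concentrations, top 100 uM, half-log steps, 0.5% DMSO vehicle; fits in both directions versus DMSO.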
# [5] = read-out: Cytochrome P450 (CYP2B6), CYP2B6 (gene 1555); experiment: LTEA_HepaRG_CYP2B6: Life Technologies and Expression Analysis (LTEA) Assay for Cytochrome P450 (CYP2B6) using HepaRG (AID 2283481)
# Outline: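 Human HepaRG, 48 h dosing, 0.5% DMSO vehicle, top dose 100 uM. CYP2B6 transcript by qRT-PCR, housekeeping-normalized, bidirectional curve fit.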
# [6] = read-out: Cytochrome P450 2C19 (Homo sapiens) (UniProt P33261); experiment: LTEA_HepaRG_CYP2C19: Life Technologies and Expression Analysis (LTEA) Assay for CYP2C19 using HepaRG (AID 2283482)
# Outline: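 Endpoint: CYP2C19 mRNA change, bidirectional fit vs 0.5% DMSO. Cells: HepaRG, 48 h exposure, eight-point series topping at 100 uM. Quantitation: qRT-PCR normalized to ACTB, GAPDH, POLR2A.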
# CYP2C8 (gene 1558) = experiment: LTEA_HepaRG_CYP2C8: Life Technologies and Expression Analysis (LTEA) Assay for CYP2C8 using HepaRG (AID 2283483)
# Outline: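 CYP2C8 expression measured by TaqMan qRT-PCR and normalized to three housekeeping genes. HepaRG cultures were treated for 48 h with an eight-point half-log series topping at 100 uM, vehicle 0.5% DMSO, duplicates; fitted both directions against DMSO.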
# CYP2C9 (gene 1559) = experiment: LTEA_HepaRG_CYP2C9: Life Technologies and Expression Analysis (LTEA) Assay for CYP2C9 using HepaRG (AID 2283484)
# Outline: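 CYP2C9 transcript level, quantified by TaqMan qRT-PCR against three housekeeping genes, was fitted bidirectionally relative to 0.5% DMSO. HepaRG cultures were treated 48 h, in duplicate, at eight half-log concentrations topping at 100 uM.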
# CYP2E1 (gene 1571) = experiment: LTEA_HepaRG_CYP2E1: Life Technologies and Expression Analysis (LTEA) Assay for CYP2E1 using HepaRG (AID 2283485)
# Outline: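 CYP2E1 transcript measured by Fluidigm qRT-PCR against three housekeeping genes in human HepaRG cells treated 48 h (top 100 uM, half-log steps, 0.5% DMSO vehicle). Gain or loss fitted relative to DMSO baseline.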
# CYP4A11 (gene 1579) = experiment: LTEA_HepaRG_CYP4A11: Life Technologies and Expression Analysis (LTEA) Assay for CYP4A11 using HepaRG (AID 2283486)
# Outline: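 Human hepatic HepaRG cultures receive duplicate 48 h exposures across a concentration-response series topping at 100 uM. Expression changes in CYP4A11 are measured by qRT-PCR relative to DMSO controls.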
# [7] = read-out: Cytochrome P450 3A4 (Homo sapiens) (UniProt P08684); experiment: LTEA_HepaRG_CYP3A4: Life Technologies and Expression Analysis (LTEA) Assay for CYP3A4 using HepaRG (AID 2283487)
# Outline: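 HepaRG, 48 h exposure, 8-pt CRC from 100 uM (half-log), 0.5% DMSO, duplicates; serum-free induction medium. Readout: CYP3A4 mRNA, qRT-PCR, ACTB/GAPDH/POLR2A normalization. Bidirectional fit vs DMSO.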
# [8] = read-out: DNA damage-inducible transcript 3 (DDIT3), DDIT3 (gene 1649); experiment: LTEA_HepaRG_DDIT3: Life Technologies and Expression Analysis (LTEA) Assay for DNA damage-inducible transcript 3 (DDIT3) using HepaRG (AID 2283488)
# Outline: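 DDIT3 transcript was quantified by qRT-PCR with ACTB/GAPDH/POLR2A normalization after 48 h chemical treatment of differentiated HepaRG cells in 0.5% DMSO. Dosing was eight-point, half-log, top 100 uM, duplicate wells. Curves fitted bidirectionally versus DMSO.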
# [9] = read-out: Pro-epidermal growth factor (Homo sapiens) (UniProt P01133); experiment: LTEA_HepaRG_EGF: Life Technologies and Expression Analysis (LTEA) Assay for Epidermal growth factor (EGF) using HepaRG (AID 2283489)
# Outline: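 Concentration-response mRNA assay: HepaRG cells dosed 48 h (max 100 uM, 0.5% DMSO), EGF measured by qRT-PCR and normalized to ACTB/GAPDH/POLR2A.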
# [10] = read-out: Early growth response protein 1 (EGR1) transcription factor, EGR1 (gene 1958); experiment: LTEA_HepaRG_EGR1: Life Technologies and Expression Analysis (LTEA) Assay for Early growth response protein 1 (EGR1) transcription factor using HepaRG (AID 2283490)
# Outline: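 EGR1 transcript levels quantified by qRT-PCR (Fluidigm arrays) against three housekeeping genes after 48 h chemical exposure of HepaRG cells. Eight-point half-log series topping at 100 uM, 0.5% DMSO vehicle, analyzed for gain or loss.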
# [11] = read-out: Ezrin (EZR), EZR (gene 7430); experiment: LTEA_HepaRG_EZR: Life Technologies and Expression Analysis (LTEA) Assay for Ezrin (EZR) using HepaRG (AID 2283491)
# Outline: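 Read-out is EZR transcript level by qRT-PCR, normalized to three housekeeping genes and fitted bidirectionally against the DMSO control. Human HepaRG cells received test chemicals for 48 h at eight half-log concentrations up to 100 uM in 0.5% DMSO.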
# [12] = read-out: Cytochrome P450 3A7 (Homo sapiens) (UniProt P24462); experiment: LTEA_HepaRG_CYP3A7: Life Technologies and Expression Analysis (LTEA) Assay for CYP3A7 using HepaRG (AID 2283492)
# Outline: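 qRT-PCR of CYP3A7 in HepaRG lysates after 48 h treatment; concentration-response (8 points, max 100 uM) analysed bidirectionally relative to 0.5% DMSO controls.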
# [13] = read-out: Apoptosis regulator Bcl-2 (Homo sapiens) (UniProt P10415); experiment: LTEA_HepaRG_BCL2: Life Technologies and Expression Analysis (LTEA) Assay for Bcl-2 gene using HepaRG (AID 2283475)
# Outline: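 qRT-PCR of BCL2 transcript, normalized to three housekeeping genes (ACTB, GAPDH, POLR2A), after 48 h chemical exposure of HepaRG cells; concentrations top 100 uM with half-log dilutions, 0.5% DMSO vehicle, duplicates; changes up or down fitted relative to vehicle.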
# Chain of Cytochrome P450 3A4 (Homo sapiens) (P08684 whole entry, looked up): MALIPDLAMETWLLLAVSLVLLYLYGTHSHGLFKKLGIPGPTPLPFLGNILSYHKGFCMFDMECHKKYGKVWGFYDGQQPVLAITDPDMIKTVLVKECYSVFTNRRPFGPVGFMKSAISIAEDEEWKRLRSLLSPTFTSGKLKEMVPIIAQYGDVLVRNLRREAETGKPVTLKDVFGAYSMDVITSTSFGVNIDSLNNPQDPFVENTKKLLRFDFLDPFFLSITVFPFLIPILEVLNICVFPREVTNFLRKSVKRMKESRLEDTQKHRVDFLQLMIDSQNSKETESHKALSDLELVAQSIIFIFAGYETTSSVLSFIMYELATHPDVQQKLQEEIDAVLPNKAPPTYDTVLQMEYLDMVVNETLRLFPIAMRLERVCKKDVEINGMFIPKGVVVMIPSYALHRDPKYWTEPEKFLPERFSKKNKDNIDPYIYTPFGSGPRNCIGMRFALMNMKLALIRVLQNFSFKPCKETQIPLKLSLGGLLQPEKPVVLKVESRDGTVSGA
# Chain of Caspase-3 (Homo sapiens) (P42574 whole entry, looked up): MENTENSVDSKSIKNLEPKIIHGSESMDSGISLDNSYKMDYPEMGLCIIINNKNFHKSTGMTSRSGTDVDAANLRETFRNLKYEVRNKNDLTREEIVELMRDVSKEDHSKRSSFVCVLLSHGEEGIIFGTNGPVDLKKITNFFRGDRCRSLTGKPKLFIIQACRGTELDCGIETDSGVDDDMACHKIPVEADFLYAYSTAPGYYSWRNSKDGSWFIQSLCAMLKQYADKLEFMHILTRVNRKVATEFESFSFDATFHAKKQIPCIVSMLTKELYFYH
# Chain of Cytochrome P450 3A7 (Homo sapiens) (P24462 whole entry, looked up): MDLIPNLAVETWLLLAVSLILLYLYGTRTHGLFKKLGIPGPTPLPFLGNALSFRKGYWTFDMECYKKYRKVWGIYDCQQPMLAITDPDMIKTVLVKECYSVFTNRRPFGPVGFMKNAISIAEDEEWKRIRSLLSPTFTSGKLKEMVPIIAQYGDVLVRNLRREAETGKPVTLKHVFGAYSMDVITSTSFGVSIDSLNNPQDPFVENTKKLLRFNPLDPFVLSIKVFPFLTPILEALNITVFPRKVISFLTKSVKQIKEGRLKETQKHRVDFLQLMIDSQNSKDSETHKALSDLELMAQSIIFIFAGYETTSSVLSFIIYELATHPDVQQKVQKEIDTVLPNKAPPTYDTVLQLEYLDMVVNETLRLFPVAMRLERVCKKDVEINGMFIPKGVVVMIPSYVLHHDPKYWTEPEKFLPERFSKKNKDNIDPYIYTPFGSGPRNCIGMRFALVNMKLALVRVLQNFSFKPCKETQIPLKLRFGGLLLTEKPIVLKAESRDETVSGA
# Chain of Cytochrome P450 2C19 (Homo sapiens) (P33261 whole entry, looked up): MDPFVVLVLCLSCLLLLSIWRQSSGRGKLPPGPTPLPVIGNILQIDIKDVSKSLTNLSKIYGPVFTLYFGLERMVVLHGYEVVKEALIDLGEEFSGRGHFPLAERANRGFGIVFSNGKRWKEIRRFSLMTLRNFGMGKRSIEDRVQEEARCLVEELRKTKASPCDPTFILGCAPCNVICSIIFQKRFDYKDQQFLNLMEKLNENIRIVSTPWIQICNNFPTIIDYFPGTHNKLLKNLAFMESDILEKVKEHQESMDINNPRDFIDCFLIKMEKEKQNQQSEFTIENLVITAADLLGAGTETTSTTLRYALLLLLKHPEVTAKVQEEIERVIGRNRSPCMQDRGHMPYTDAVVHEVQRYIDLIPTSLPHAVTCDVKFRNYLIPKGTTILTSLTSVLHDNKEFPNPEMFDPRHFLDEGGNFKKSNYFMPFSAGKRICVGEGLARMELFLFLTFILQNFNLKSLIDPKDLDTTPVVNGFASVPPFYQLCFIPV
# Chain of Apoptosis regulator Bcl-2 (Homo sapiens) (P10415 whole entry, looked up): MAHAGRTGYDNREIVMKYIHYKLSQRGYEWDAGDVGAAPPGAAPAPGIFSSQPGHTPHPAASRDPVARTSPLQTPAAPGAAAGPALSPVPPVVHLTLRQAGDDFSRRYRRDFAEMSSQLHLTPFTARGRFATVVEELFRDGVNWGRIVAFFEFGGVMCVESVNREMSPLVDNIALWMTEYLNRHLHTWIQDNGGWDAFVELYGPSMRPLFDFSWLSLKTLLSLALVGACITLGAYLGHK
smiles,measurement,setting,value
O=C(NO)C1(NS(=O)(=O)c2ccc(Oc3ccc(F)cc3)cc2)CCOCC1,outcome,BCL2L11 (gene 10018),inactive
same,outcome,[1],inactive
same,AC50,Caspase-3 (Homo sapiens),50 µM (active)
same,outcome,[2],inactive
same,outcome,[3],inactive
same,outcome,[4],inactive
same,AC50,[5],11.8 µM (active)
same,AC50,[6],12.8 µM (active)
same,AC50,CYP2C8 (gene 1558),90.7 µM (active)
same,outcome,CYP2C9 (gene 1559),inactive
same,AC50,CYP2E1 (gene 1571),54.4 µM (active)
same,AC50,CYP4A11 (gene 1579),71 µM (active)
same,AC50,[7],4.48 µM (active)
same,AC50,[8],77.8 µM (active)
same,outcome,[9],inactive
same,outcome,[10],inactive
same,outcome,[11],inactive
same,outcome,[12],inactive
CCn1nc(C)c2c1C(=O)NCC(c1ccc(O)cc1)=N2,outcome,BCL2L11 (gene 10018),inactive
same,outcome,[1],inactive
same,outcome,Caspase-3 (Homo sapiens),inactive
same,outcome,[2],inactive
same,AC50,[3],34.1 µM (active)
same,outcome,[4],inactive
same,AC50,[5],32.9 µM (active)
same,outcome,[6],inactive
same,outcome,CYP2C8 (gene 1558),inactive
same,outcome,CYP2C9 (gene 1559),inactive
same,outcome,CYP2E1 (gene 1571),inactive
same,AC50,CYP4A11 (gene 1579),27.9 µM (active)
same,AC50,[7],29.9 µM (active)
same,outcome,[8],inactive
same,outcome,[9],inactive
same,outcome,[10],inactive
same,outcome,[11],inactive
same,AC50,[12],34.1 µM (active)
O=C1CN(N=Cc2ccc([N+](=O)[O-])o2)C(=O)N1,outcome,BCL2L11 (gene 10018),inactive
same,outcome,[1],inactive
same,outcome,Caspase-3 (Homo sapiens),inactive
same,outcome,[2],inactive
same,outcome,[4],inactive
same,AC50,[5],50 µM (active)
same,outcome,[6],inactive
same,AC50,CYP2C8 (gene 1558),50 µM (active)
same,outcome,CYP2C9 (gene 1559),inactive
same,AC50,CYP2E1 (gene 1571),52.7 µM (active)
same,AC50,CYP4A11 (gene 1579),45.7 µM (active)
same,AC50,[8],80.7 µM (active)
same,outcome,[9],inactive
same,outcome,[10],inactive
same,outcome,[11],inactive
same,outcome,[12],inactive
CCc1ccc(O)c(C(C)(C)C)c1,outcome,BCL2L11 (gene 10018),inactive
same,AC50,[1],0.00367 µM (active)
same,outcome,Caspase-3 (Homo sapiens),inactive
same,outcome,[2],inactive
same,outcome,[4],inactive
same,outcome,[5],inactive
same,outcome,[6],inactive
same,outcome,CYP2C8 (gene 1558),inactive
same,outcome,CYP2C9 (gene 1559),inactive
same,outcome,CYP2E1 (gene 1571),inactive
same,outcome,CYP4A11 (gene 1579),inactive
same,outcome,[7],inactive
same,outcome,[8],inactive
same,outcome,[9],inactive
same,outcome,[10],inactive
same,outcome,[11],inactive
same,outcome,[12],inactive
C=CCc1cc(S(=O)(=O)c2ccc(O)c(CC=C)c2)ccc1O,outcome,BCL2L11 (gene 10018),inactive
same,outcome,[1],inactive
same,outcome,Caspase-3 (Homo sapiens),inactive
same,outcome,[2],inactive
same,outcome,[4],inactive
same,AC50,[5],80.6 µM (active)
same,AC50,[6],95.4 µM (active)
same,AC50,CYP2C8 (gene 1558),97.2 µM (active)
same,AC50,CYP2C9 (gene 1559),93 µM (active)
same,AC50,CYP2E1 (gene 1571),86.3 µM (active)
same,AC50,CYP4A11 (gene 1579),94.4 µM (active)
same,AC50,[7],80.4 µM (active)
same,AC50,[8],84.9 µM (active)
same,outcome,[9],inactive
same,outcome,[10],inactive
same,outcome,[11],inactive
same,AC50,[12],76.8 µM (active)
CC(C)CCCCCCOC(=O)C1CCCCC1C(=O)OCCCCCCC(C)C (stereo unspecified),outcome,BCL2L11 (gene 10018),inactive
same,outcome,[13],inactive
same,AC50,[1],0.00316 µM (active)
same,AC50,Caspase-3 (Homo sapiens),0.00316 µM (active)
same,outcome,[2],inactive
same,AC50,[4],0.00316 µM (active)
same,outcome,[5],inactive
same,outcome,[6],inactive
same,outcome,CYP2C8 (gene 1558),inactive
same,outcome,CYP2C9 (gene 1559),inactive
same,outcome,CYP2E1 (gene 1571),inactive
same,outcome,CYP4A11 (gene 1579),inactive
same,outcome,[7],inactive
same,outcome,[8],inactive
same,outcome,[9],inactive
same,outcome,[10],inactive
same,outcome,[11],inactive
same,outcome,[12],inactive
CCCC(CCC)C(=O)O,outcome,BCL2L11 (gene 10018),inactive
same,outcome,[1],inactive
same,outcome,Caspase-3 (Homo sapiens),inactive
same,outcome,[2],inactive
same,outcome,[4],inactive
same,outcome,[5],inactive
same,outcome,[6],inactive
same,outcome,CYP2C8 (gene 1558),inactive
same,outcome,CYP2C9 (gene 1559),inactive
same,outcome,CYP2E1 (gene 1571),inactive
same,outcome,CYP4A11 (gene 1579),inactive
same,outcome,[7],inactive
same,outcome,[8],inactive
same,outcome,[9],inactive
same,outcome,[10],inactive
same,outcome,[11],inactive
same,outcome,[12],inactive
